# Only some compounds are listed: those with a hit (about 1.8% of all), similar ones and a draw of the others.
# ERAP1 inh: inhibitors of human ERAP1 aminopeptidase; Q9NZ08; recombinant ERAP1, Leu-AMC fluorescence, 60 min; inhibition, % at 10.7 µM; actives 0.15% (n = 340,000);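 active = mean replicate inhibition of at least 30%, or all replicates individually reaching that 30% level; inactive = mean below 30% and not every replicate reaching it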;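 also: 0% = neutral control wells and 100% = L-leucinethiol positive control wells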
# MLL AF4-AF9 inh: MLL-AF4/AF9 protein interaction inhibition; AID 651704; inhibition, % at 10 µM; AlphaScreen, biotin-AF4 peptide binding to FLAG-AF9; actives 0.47% (n = 350,000);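 active = every replicate reaching a set inhibition limit, whatever the replicate mean, cut at about 25% in these data; inconclusive = mean inhibition reaches that limit but some replicates miss it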;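 also: 0% = plate neutral control median and 100% = total signal loss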
# PDI turbidity: blocks human protein disulfide isomerase activity. P07237. inhibition, % at 10 µM. actives 0.052% (n = 350,000). PDI insulin aggregation turbidity, A650, 90 min;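 active = mean inhibition across replicates of 30% or more, whatever share of single replicates reach that level; inconclusive = mean inhibition below 30% while every single replicate reaches 30%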
# DENV2 CPE rescue: DENV2-induced cell death inhibition; DENV2-infected cells, cytopathic effect rescue, plate reader; CPE inhibition, % at 9.99 µM; actives 1.7% (n = 350,000); in the data active = CPE inhibition above about 20%, passing the limit was not always enough; inconclusive = no clear call, values can overlap the other calls; tested in BHK-21 cells;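 also: 0% = median of neutral control wells and 100% = median of positive control wells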
# ERp5 block: ERp5 (human) disulfide isomerase inhibition; actives 0.05% (n = 350,000); inhibition, % at 9.99 µM; ERp5 insulin aggregation, absorbance 650 nm, 90 min;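 active = mean replicate inhibition above about 25%, with every replicate also reaching it, limit read from the data, passing the limit was not always enough; inconclusive = only one of those two criteria met; inactive = neither criterion met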
# Target sequence (Q15084 whole entry, looked up): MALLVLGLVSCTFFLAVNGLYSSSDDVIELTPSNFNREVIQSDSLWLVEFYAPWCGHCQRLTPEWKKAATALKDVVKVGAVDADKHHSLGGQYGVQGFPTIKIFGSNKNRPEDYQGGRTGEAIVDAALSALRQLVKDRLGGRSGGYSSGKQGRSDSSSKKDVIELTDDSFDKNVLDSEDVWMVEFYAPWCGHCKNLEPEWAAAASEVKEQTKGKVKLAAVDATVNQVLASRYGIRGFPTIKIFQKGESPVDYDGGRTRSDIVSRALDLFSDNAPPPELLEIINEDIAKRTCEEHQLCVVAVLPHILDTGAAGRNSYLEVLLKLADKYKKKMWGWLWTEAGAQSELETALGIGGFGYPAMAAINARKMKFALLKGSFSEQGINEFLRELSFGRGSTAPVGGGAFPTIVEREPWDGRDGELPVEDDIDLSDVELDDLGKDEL
# * = called active by the depositor; u = inconclusive; x = not tested or not shown.
SMILES,ERAP1 inh,MLL AF4-AF9 inh,PDI turbidity,DENV2 CPE rescue,ERp5 block
C=CCC[C@@H](Cc1ccc(F)cc1)C(=O)OC[C@H]1CCCN1C(=O)[C@@H](CC=C)CC(=O)N[C@H](CO)Cc1ccccc1,-8,4,-1,-3,2
O=C(NCCc1c[nH]c2ccccc12)/C(=C/c1ccco1)NC(=O)c1ccco1,-3,-2,-2,-5,-1
CCC(c1nnnn1-c1c(C)cccc1C)N1CCN(C/C=C/c2ccccc2)CC1 (stereo unspecified),4,11,x,106*,2
CC=Cc1ccc2n(c1=O)C[C@H]1[C@H](CO)[C@@H](C(=O)N3CCCCC3)[C@@H]2N1Cc1ccccn1 (mixture of isomers),x,-1,x,4,-2
COC(=O)C[C@H]1C[C@H]2c3cc(NC(=O)Cc4ccncc4)ccc3O[C@H]2[C@H](CO)O1,-1,1,x,10,61*
C[C@H](CO)N1C[C@H](C)[C@H](CN(C)Cc2ccc(-c3ccccc3)cc2)Oc2c(NS(C)(=O)=O)cccc2C1=O,0,2,x,-1,2
O=C(Cn1ccc(NC(=O)OCc2ccccc2)nc1=O)NCCCN1CCCC1=O,x,2,9,114*,-4
COC(=O)C1=C(C)N(Cc2ccccc2C(F)(F)F)C(=NCc2ccc(C(F)(F)F)cc2)NC1c1ccc(Cl)cc1 (stereo unspecified),0,x,x,25*,0
CCCNC(=O)N1CC2(CCN(C(=O)COC)CC2)c2c(n(C)c3cc(OC)ccc23)[C@@H]1CO,x,1,x,70*,x
COCc1cn(CC[C@H]2CC[C@@H](NC(=O)Nc3ccc4c(c3)OCO4)[C@H](CO)O2)nn1,-5,-2,x,-3,2
Cc1cc(C)n(/C(=C\N(C)C)C(=O)c2cccc([N+](=O)[O-])c2)n1,-3,51*,18,9,4
C[C@@H](NC(=O)C[C@@H]1C=C[C@@H](NC(=O)CN2CCOCC2)[C@@H](CO)O1)c1ccccc1,11,1,x,-4,1
C[C@@H](NC(=O)[C@H]1[C@H](CO)[C@H]2Cn3c(cccc3=O)[C@@H]1N2Cc1ccccc1)c1ccccc1,1,-3,x,-2,-5
COc1ccc2c3c([nH]c2c1)[C@H](CO)N(Cc1cc(F)ccc1F)CC31CN(C(=O)CN(C)C)C1,-3,-3,x,26*,0
CO[C@H]1CN(C)C(=O)c2cc(NS(C)(=O)=O)ccc2OC[C@H](C)NC[C@H]1C,-1,-5,x,14,-3
O=C(Nc1ccccc1)N[C@H](Cc1ccccc1)Cn1cc(CN2C(=O)COC[C@H]2c2ccccc2)nn1,-2,4,x,21*,-5
Cn1c(C(=O)N/N=C/c2ccccc2)cc2ccccc21,-2,2,-4,88*,-3
CCCNC(=O)N(C)C[C@H]1Oc2cc(C3=CCCC3)ccc2S(=O)(=O)N([C@H](C)CO)C[C@H]1C,x,-3,x,30*,0
O=C([C@@H]1[C@@H](CO)[C@@H]2Cn3c(cccc3=O)[C@H]1N2CC1CCCC1)N1CCCCC1,0,2,x,2,-4
COc1ccc(COC[C@]23Oc4ccccc4[C@H]([C@H]2COC(=O)c2ccc([N+](=O)[O-])cc2)N(C(=O)CC(C)=O)C(=O)N3C)cc1,3,2,x,-7,2
Cc1ccc(S(=O)(=O)Nc2ccc(O)c3ncccc23)cc1,-1,26*,x,107*,-2
C[C@@H]1CCCCO[C@@H](CN(C)Cc2ccc3c(c2)OCO3)[C@H](C)CN([C@@H](C)CO)C(=O)c2cc(NC(=O)NC3CCCCC3)ccc2O1,1,7,x,44*,-3
O=C(c1cccc(F)c1)N1CC(=O)N2[C@H](C1)[C@H](c1ccc(-c3ccccc3F)cc1)[C@@H]2CO,-1,1,x,-9,0
Cc1nnc(SCC(=O)N(CC(C)C)c2c(N)n(Cc3ccccc3)c(=O)[nH]c2=O)n1N,6,-1,-7,79*,0
COc1ccc(S(=O)(=O)N[C@@H]2C=C[C@H](CC(=O)N3CCN(c4ccccc4)CC3)O[C@@H]2CO)cc1,1,0,x,-2,-4
SMILES,ERAP1 inh,MLL AF4-AF9 inh,PDI turbidity,DENV2 CPE rescue,ERp5 block
CC1(C)NC(=O)N(CC(=O)OCC(=O)NC(=O)c2ccccc2)C1=O,64*,1,-13,-8,-4
COc1ccc(-c2sc3ccccc3c2/C=C/c2ccncc2)cc1,-2,19,5,20*,1
CCN(C[C@H]1N[C@H](CO)[C@@H]1c1ccccc1)C(=O)c1ccncc1,0,-3,x,x,-4
Cc1cc(F)ccc1-c1cc(C(=O)NCc2ccco2)[nH]n1,-5,-3,10,57*,4
C[C@H](CO)N1C[C@H](C)[C@H](CN(C)Cc2ccc3c(c2)OCO3)Oc2ccc(NC(=O)Nc3ccc(C(F)(F)F)cc3)cc2C1=O,-1,2,x,18,8
CO[C@@H](CN(C)Cc1ccc2c(c1)OCO2)[C@@H](C)CN(C(=O)Nc1ccc(F)cc1)[C@@H](C)CO,1,1,x,-2,-2
CCCc1nnc(SCC(=O)Nc2ccc3c(c2)OCCO3)n1CCOC,-1,3,1,1,1
C[C@@H]1CN([C@H](C)CO)C(=O)c2cc(NS(C)(=O)=O)ccc2O[C@@H](C)CCCCO[C@@H]1CN(C)S(C)(=O)=O,x,x,x,-1,x
CCC(=O)Nc1ccc2c(c1)OC[C@H](C)N(C(=O)c1ccccn1)C[C@H](C)[C@H](OC)CN(C)C2=O,-3,0,x,34*,10
NC[C@H](Cc1ccccc1)NCCCCC1CCCCC1,2,8,4,35*,5
Cc1cccc(C)c1NC(=S)NC1CCCCC1,-1,-2,-29,68*,-3
CN(C)C(=O)[C@@H]1[C@@H](CO)[C@@H]2Cn3c(ccc(C4=CCCCC4)c3=O)[C@H]1N2C,0,1,x,-2,1
O=C(NC1CCCC1)C(c1ccco1)N1CCN(c2c(Cl)cncc2Cl)CC1 (stereo unspecified),-3,x,x,24*,2
CCOC(=O)/C(CCC[N+](C)(CC)CC)=N\O,111*,-2,16,-4,-1
COCCN(C[C@@H]1[C@@H](c2ccccc2)[C@H](CO)N1C(C)=O)C(=O)c1ccncc1,-2,1,x,24*,-1
O=C(C[C@H]1C[C@H](C(=O)N2CCOCC2)[C@@]2(CCC3CCCC3)c3[nH]c4cc(-c5ccco5)ccc4c3CCN2C1=O)NCCN1CCOCC1,x,-87,21,-2,0
C[C@@H]1CCCCO[C@H](CN(C)S(=O)(=O)c2ccc(Cl)cc2)[C@@H](C)CN([C@@H](C)CO)C(=O)c2cc(NS(=O)(=O)c3cccs3)ccc2O1,-2,-1,x,69*,-2
